Hits are enriched below; roughly 10% of the tested compounds scored in any of these assays.
ALOX12 inhib – 12-hLO (ALOX12) enzyme inhibition | P18054 | 0.12% of 150,000 active | purified 12-hLO, xylenol orange hydroperoxide absorbance | Potency, µM (highest dose often 57.1 µM), without a hit: at the top dose activity change, negative = inhibition, hits mostly inhibitors; active = well fitted inhibition curve with a large enough effect; inconclusive = small, poorly fitted or top-dose-only effect; note: potency is the fitted concentration of half-maximal effect; nearly all actives have a fitted effect of over 55% in size
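Purified human 12hLO (150 nM final) was preincubated with compounds for 15 min at room temperature in 25 mM Hepes pH 7.0, 0.01% Triton X-100, then reacted with 40 uM arachidonic acid for 30 min. Hydroperoxide was detected with ferrous iron/xylenol orange.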
PNC inhibitor – inhibitors of perinucleolar compartment assembly; activity change (PNC), negative = inhibition, % at 10 µM; AID 2417; 3.1% of 140,000 active; PC3M PTB-GFP, PNC prevalence imaging, 16 h; hits give low values;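 active = readout at or below -70, meaning at least 70% loss of cells showing the perinucleolar compartment, a nuclear body marking cancer cells; inconclusive = readout between -30 and a set limit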;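 note: plate controls were DMSO wells for no effect and camptothecin positive control wells for full effect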
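PC3M cells stably expressing PTB-GFP, 750–1000 cells/well, treated 16 h at 37 °C with compound (23 nl of library stock), in duplicate. After paraformaldehyde fixation and Hoechst stain, imaged at 20x; PNC prevalence scored by image analysis.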
ALDH1A1 inh – blocks purified human ALDH1A1 activity. P00352. Purified ALDH1A1, NADH fluorescence, propionaldehyde substrate. Potency, µM (top dose mostly 75.3 µM), without a hit: at the highest dose activity, negative = inhibition, hits mostly inhibitors. 7.3% of 220,000 active;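 note: potency is the fitted concentration of half-maximal effect; plate controls were no enzyme wells and a reference inhibitor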
Lamin A splicing – modulators of lamin A splicing. 0.01% of 200,000 active. HeLa LMNA splicing GFP/RFP minigene ratio, 48 h. Potency, µM (highest dose often 46.1 µM), for the others: top-dose ratio change, negative = inhibition, usual class: inhibitors; active = well fitted inhibition curve with a large enough effect in the signal ratio, with a control signal flat, not every such curve was filed as active; inconclusive = small, poorly fitted or top-dose-only effect, or effect the other way, or a change in a side signal; the % refers to the signal ratio; note: potency is the fitted concentration of half-maximal effect
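S3 HeLa cells stably expressing lamin A-EGFP splicing minigene plus DsRed2, 600 cells/well, 48 h compound exposure at 37C. Laser-scanning cytometry; analysed as GFP (500-530 nm)/RFP (575-640 nm) total intensity ratio; 0.5% DMSO vehicle.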
HPGD block – HPGD (human) dehydrogenase inhibition | P15428 | AID 894 | Potency, µM, without a hit: at the top dose activity change, negative = inhibition, most hits filed as inhibitors | 4.3% of 150,000 active | purified HPGD, NADH fluorescence kinetic, PGE2 substrate; note: potency is the fitted concentration of half-maximal effect
Target sequence (P15428 whole entry, looked up): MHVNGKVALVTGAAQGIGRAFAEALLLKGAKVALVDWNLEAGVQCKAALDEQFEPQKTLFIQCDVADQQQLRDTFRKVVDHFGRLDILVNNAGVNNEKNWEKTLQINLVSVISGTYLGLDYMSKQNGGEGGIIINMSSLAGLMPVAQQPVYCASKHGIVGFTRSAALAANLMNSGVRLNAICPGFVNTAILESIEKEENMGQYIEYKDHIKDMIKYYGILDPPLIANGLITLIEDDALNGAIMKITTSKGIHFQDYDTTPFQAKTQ
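20 nM HPGD preincubated 15 min at room temperature with compound in 50 mM Tris-HCl pH 8, 0.01% Tween 20. Started with 1 mM NAD+ and 30 uM prostaglandin E2; NADH fluorescence (360/450 nm) read 5 times over 30-s intervals, last minus first.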
The depositor's hits bear a star; ? = inconclusive; / = no result given; [ ] = remark or other dose. Unless noted, calls come from the whole dose curve; as a rule, active = well fitted inhibition curve with a large enough effect (not every such curve was filed as active); inconclusive = small, poorly fitted or top-dose-only effect, or another doubt; inactive = no such curve, though single readings can be large or run the other way. Unless noted, % is set by controls: 0 for no effect and ±100 for the full control effect.

SMILES	ALOX12 inhib	PNC inhibitor	ALDH1A1 inh	Lamin A splicing	HPGD block
CCOC(=O)n1c(=O)oc2cc(S(=O)(=O)N3CCCCC3)ccc21	-2.7%	-100.0*	1.2%	?	-21.2%
O=C(COC(=O)CNS(=O)(=O)c1ccc2ccccc2c1)Nc1ccc2c(c1)OCO2	1.3%	35.6	-5.3%	-9.1%	-4.7%
Cc1ccc(CN2C(=O)c3ccccc3Sc3ccc(C(=O)NCc4ccco4)cc32)cc1	/	/	/	2.0%[46 µM]	/
O=C(CSC1=NC(=O)C(Cc2ccccc2)C(=O)N1)Nc1ncc(Br)cc1Br (centres undefined)	/	/	39.8µM*	/	/
Cc1ccc2nc(CSc3nnc(NC(=O)COc4ccccc4F)s3)cc(=O)n2c1	/	/	/	2.6%[46 µM]	/
CC1=CC(C)(C)Nc2ccc(OC(=O)CN3C(=O)c4ccccc4C3=O)cc21	-0.2%	-25.2	?	?	?
COc1ccccc1CCNC(=O)c1ccc(C)o1	-1.2%	29.9	-2.0%	13.4%	8.91µM*
Cc1noc(C)c1-c1nccc(N2CCNCC2)n1	7.9%	/	4.8%	2.2%	-5.9%
C=C[C@H]1CCC=C2C(=O)CCC[C@@H]21	/	/	-4.8%	/	-4.6%
O=C1c2ccccc2C(=O)N1OCc1ccc(Cl)cc1	-2.5%	11.7	3.5%	1.1%	-9.3%
O=C1c2ccccc2-c2ccc(N=[N+]([O-])c3ccc4c(c3)C(=O)c3ccccc3-4)cc21	2.2%[11.4 µM]	/	7.6%[13.5 µM]	/	-10.5%
CCOC(=O)N1CCC(NC(=O)c2cccc3c2C(=O)N(c2ccc(OC)cc2)C3)CC1	-9.4%	45.3	?	-3.8%	-10.0%
O[C@@H](c1ccccc1)C1CCN(CCc2ccccc2)CC1	-3.0%	/	-3.5%	/	0.2%
Cc1ccc(O)c(C2=Nc3ccccc3N=C(c3ccc([N+](=O)[O-])cc3)C2)c1	1.8%	-12.2	8.3%	-0.9%	-14.1%
O=C(NCC1CCCO1)c1ccc(Cn2c(=S)[nH]c3ccccc3c2=O)cc1 (centres undefined)	/	/	-9.0%	15.9%[46 µM]	/
CCOC(=O)CNc1nc(C(C)(C)C)nc2c1nnn2Cc1ccccc1Cl	-7.4%	?	?	?	-21.0%
CCn1c(N)c(C(=O)NCc2ccco2)sc1=S	-14.0%	?	14.1µM*	-3.1%	22.4µM*
Cc1cc(C(=O)COc2ccccc2Cl)c(C)n1-c1ccc2c(c1)OCO2	-4.7%	-106.3*	-6.4%	?	?
COC(=O)c1scc(-c2ccc(C)cc2)c1S(=O)(=O)Nc1cc(C)ccc1OC	/	/	/	-2.8%[46 µM]	/
O=C(NNS(=O)(=O)c1ccccc1)c1cc2cc3ccccc3nc2s1	-10.1%	-106.3*	8.3%	-9.8%	?
CC(C)(C)c1ccc(S(=O)(=O)Nc2ccc3c(c2)COC3=O)cc1	/	/	4.47µM*	/	/
Cc1cc(/C=N/O)c(C)n1-c1cccc(Cl)c1	/	/	14.1µM*	/	/
CCCCCCCCCCCCC/C=C/[C@@H](O)[C@H](COP(=O)([O-])OCC[N+](C)(C)C)NC(=O)CCCCCCCCCCCCCCCCC	0.4%	/	2.5%	/	-1.0%
O=[N+]([O-])c1ccc([C@@H](Nc2ccccc2)c2ccc3cccnc3c2O)cc1	-17.9%[11.4 µM]	/	?	/	-12.5%
C/C=C/Cn1c(SCc2ccc(C)cc2)nc2c1c(=O)[nH]c(=O)n2C	0.1%	?	?	?	14.1µM*
SMILES	ALOX12 inhib	PNC inhibitor	ALDH1A1 inh	Lamin A splicing	HPGD block
Cc1ccc(SCCC(=O)NCC2CCCO2)cc1 (centres undefined)	-0.8%	-115.3*	-12.8%	-13.1%	15.8µM*
CCCCCCCCCCCCCCCC(=O)OC(CC(=O)O)C[N+](C)(C)C (centres undefined)	/	/	-7.1%	?	-2.3%
COc1ccc(CNC(=O)c2oc3c(c2C)-c2nn(Cc4ccc(Cl)cc4)cc2CC3)cc1	/	/	/	5.5%[46 µM]	/
Cc1cc(C)nc(SCNC(=O)c2ccc(Cl)cc2)n1	-7.4%	-18.4	4.0%	8.6%	28.2µM*
O=C(CNC(=S)N(Cc1ccc(F)cc1)C1CCCCC1)NCC1CCCO1 (centres undefined)	/	/	-42.2%	-16.0%[46 µM]	/
CN(C)/C=N/NC(=O)c1ccc(Cl)cc1	/	/	11.7%	/	/
CCCCC(=O)NC(=S)Nc1c(C)cc(Br)cc1C	-17.2%	33.2	11.2µM*	-2.7%	?
Cc1ccc(S(=O)(=O)NC(=O)Nn2c(C)nnc2C)cc1	0.6%	-80.4*	16.4%	5.3%	-7.8%
CCOc1cc(C2CC(=O)Nc3cc(C)c(C)cc32)ccc1O (centres undefined)	1.9%	-139.2*	5.0%	-2.9%	-2.2%
Cc1ccc(CNC(=O)CCC(=O)N2CC3CCCN3c3ccccc32)cc1 (centres undefined)	/	/	/	15.5%[46 µM]	/
Cc1cccc(NC(=O)CSc2nc3n[nH]c(C)c3c(=N)n2-c2cccc(Cl)c2)c1	/	/	/	13.9%[46 µM]	/
NC(=O)N/N=C/c1cc(Br)ccc1OC(=O)c1ccccc1	5.6%	-81.0*	-0.3%	-20.1%	-9.5%
CCCCCCC1CC(=O)NC(=S)N1 (centres undefined)	/	/	3.98µM*	-12.4%[46 µM]	/
Cc1ncc(CC(=O)n2cc(C(=O)c3cc(F)ccc3O)cn2)s1	1.3%	72.8	7.94µM*	3.6%	-15.3%
[Cu].[NH-][C@H](CC(=O)O)C(=O)O.[NH-][C@H](CC(=O)O)C(=O)O	-4.8%[11.4 µM]	/	0.9%[13.5 µM]	/	-7.2%
COc1ccc(N2CC(C)Cn3c2nc2c3c(=O)n(Cc3ccccc3)c(=O)n2C)c(OC)c1 (centres undefined)	/	/	31.6µM*	/	/
CC(=O)N1CCN(C2=Nc3cccc4cccc2c34)CC1	5.4%	-2.4	1.5%	23.9%	-13.1%
CCCNC(=O)OC[C@@H]1O[C@H](CCO/N=C2\c3cc(OC)ccc3O[C@H](c3cccc(OC)c3)[C@H]2O)C=C[C@@H]1Oc1ccc(OC)cc1	/	/	3.1%[13.5 µM]	/	/
Cc1cccc(C(=O)NC(=S)Nc2ccccc2C(F)(F)F)c1	?	43.3	17.8µM*	-12.2%	-10.0%
CC(=O)NCC(=O)OCC(=O)Nc1ccc(C(C)=O)cc1	3.2%	19.3	22.4µM*	8.2%	?
CCCCN1C(=O)/C(=C2\SC(N3CCCCC3)=NC2=O)c2ccccc21	-2.9%	-17.2	10µM*	?	22.4µM*
Cc1ccc(OCCOc2cccc3ccc(C)nc23)c([N+](=O)[O-])c1	/	/	14.1µM*	/	/
COc1ccc(CC(=O)NNC(=S)Nc2ccc(Br)cc2)cc1	-10.8%	11.2	17.8µM*	4.9%	-18.9%
COc1ccc(C2=NOC(C(=O)NCc3cccs3)C2)cc1OC (centres undefined)	7.2%	-11.7	-2.6%	-8.4%	-10.5%
COc1cc(/C=N/S(=O)(=O)CCc2ccccc2)ccc1O	-1.2%	57.6	28.2µM*	1.6%	-11.7%
CCOC(=O)c1cc(-c2ccncc2)nc2c1c(C)nn2-c1ccccn1	-4.3%	-100.0*	?	-2.4%	-10.2%
COc1cccc(N2C(=O)CC(Nc3ccc(N4CCOCC4)cc3)C2=O)c1 (centres undefined)	?	-5.8	-1.2%	17.3%	-1.6%

From PubChem BioAssay
